Laboratory results from PubChem BioAssay (NCATS).
Inconclusive results are not listed. Activity calls are given as the source filed them. Unless noted, calls come from the whole dose curve; as a rule, active = well fitted curve in the direction sought with a large enough effect; inconclusive = small, poorly fitted or top-dose-only effect, or another doubt; inactive = no such curve, though single readings can be large; an effect the other way counts as inactive or inconclusive.

How the values were obtained:
[1] = AP1 Signaling Pathway (AID 357; active = well fitted curve in either direction with a large enough effect, not every such curve was filed as active;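 note: ME-180 reporter cells stimulated with EGF at its EC50 level; % is set by controls: 0 for no effect and ±100 for the full control effect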); settings: ME-180 AP-1-bla reporter, EGF-induced, beta-lactamase ratio, 5 h; at 7.69 µM (top of the series) unless noted
Procedure, shortened: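 Beta-lactamase reporter under AP-1 response element, ME-180 background. Stimulus: EC50 EGF. Compound exposure 5 h, 37 °C. Detection: CCF4, 2.5 h RT, 460/530 nm. Values: AC50 from titration.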

[2] = molecular target: Cytochrome P450 1A2 (Homo sapiens) (UniProt P05177); assay: p450-cyp1a2 (AID 410; calls by dose curve; note: potency is the fitted concentration of half-maximal effect;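 for activity change, negative = inhibition: -100% = full effect of reference inhibitor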)
Procedure, shortened: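 O-Demethylation of luciferin 6' methyl ether by human CYP1A2 is monitored as luciferase luminescence. Substrate sits at Km (100uM); enzyme is 20nM. Values are scaled to 57 uM furafylline as maximal inhibition.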

[3] = NFAT Signaling Pathway (AID 444; active = well fitted curve in either direction with a large enough effect, not every such curve was filed as active;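 note: carbachol stimulus at about its EC50 of 1 µM final; % is set by controls: 0 for no effect and ±100 for the full control effect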); settings: Jurkat NFAT-bla M1, carbachol, beta-lactamase ratio, 5 h; at 7.69 µM (top of the series) unless noted
Procedure, shortened: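 Jurkat cells carrying an NFAT-driven β-lactamase reporter and co-transfected muscarinic M1 receptor were treated with compound plus carbachol (1 uM final, an EC50 level) for 5 h at 37 °C. CCF4 loading followed for 1 h at RT; 460/530 nm ratio gave %activity.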

[4] = Stat Signaling Pathway (AID 446; active = well fitted curve in either direction with a large enough effect, not every such curve was filed as active;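 note: ME-180 cervical cancer cells given 40 pM IL-6 alongside compound; SIE-controlled beta-lactamase reporter measured as 460/530 nm FRET emission ratio; % is set by controls: 0 for no effect and ±100 for the full control effect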); settings: ME-180 SIE beta-lactamase reporter, IL-6 stimulated, 5 h; at 7.69 µM (top of the series) unless noted
Procedure, shortened: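 Normalization used AC90 stimulation (300 pM IL-6) and AC90 inhibition (125 nM pan-JAK inhibitor at 40 pM IL-6). The underlying signal is SIE-driven beta-lactamase in ME-180 cells after 5 h IL-6 exposure with compound.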

[5] = molecular target: Glucocorticoid receptor (Homo sapiens) (UniProt P04150); assay: GR-EFC Redistribution (AID 451; calls by dose curve; note: potency is the fitted concentration of half-maximal effect); settings: CHO-K1 GR-EFC translocation, beta-gal luminescence, 2 h
Procedure, shortened: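 CHO-K1 cells stably expressing nuclear-localized β-gal enzyme acceptor and GR fused C-terminally to the enzyme donor fragment; ligand-driven nuclear translocation restores β-gal by complementation. Compounds titrated up to 46 uM final, 2 h at 37 °C; luminescence read.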

[6] = molecular target: Mitogen-activated protein kinase 10 (Mus musculus) (UniProt Q61831); assay: JNK3 AlphaScreen Assay (AID 530; active = well fitted curve in either direction with a large enough effect, not every such curve was filed as active;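 note: kinase came from lysate of stimulated human HepG2 cells; signal reports phosphorylation of biotinylated GST-cJun 1-79 at Ser73 with 10 µM ATP; % is set by controls: 0 for no effect and ±100 for the full control effect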)
Procedure, shortened: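 Phosphorylation of biotinylated GST-cJun(1-79) at Ser73 is measured by AlphaScreen proximity luminescence. Enzyme is JNK3 in HepG2 lysates activated with interleukin-1beta and tumor necrosis factor alpha; ATP is 10 uM final.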

[7] = molecular target: Cytochrome P450 3A4 (Homo sapiens) (UniProt P08684); assay: qHTS Assay for Activators of Cytochrome P450 3A4 (AID 885); note: nearly all actives have a fitted effect of over 65% in size
Procedure, shortened: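 Human CYP3A4 dealkylates Luciferin-PPXE to luciferin, which luciferase detection converts to light. Substrate was at its KM (25uM), buffer 200mM KPO4, reaction 60 min at RT.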

[8] = molecular target: Cytochrome P450 2D6 (Homo sapiens) (UniProt P10635); assay: qHTS Assay for Inhibitors and Substrates of Cytochrome P450 2D6 (AID 891); note: potency is the fitted concentration of half-maximal effect; nearly all actives have a fitted effect of over 60% in size
Procedure, shortened: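 Luminescent read-out of luciferin formed by 5 nM human CYP2D6 demethylating 30 uM Luciferin-ME EGE (Km level) over 60 min at room temperature after NADPH regeneration addition. Data normalized to full inhibition by 1.43 uM quinidine.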

[9] = molecular target: Dual specificity protein kinase CLK4 (Homo sapiens) (UniProt Q9HAZ1); assay: qHTS Assay for Inhibitors of CDC-like Kinase 4 (Kinase-Glo Assay) (AID 1770); note: nearly all actives have a fitted effect of over 65% in size; note: potency is the fitted concentration of half-maximal effect
Procedure, shortened: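 Recombinant human Clk4 (25 nM) phosphorylated RS repeat peptide (100 uM) with 1 uM ATP in Tris pH 7.5/MgCl2/EGTA/DTT/Triton buffer for 4.5 h at room temperature. Residual ATP was quantified by Kinase-Glo luciferase luminescence.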

[10] = molecular target: Dual specificity protein kinase CLK4 (Homo sapiens) (UniProt Q9HAZ1); assay: qHTS Assay for Inhibitors of CDC-like Kinase 4 (ADP-Glo Assay) (AID 1771); note: nearly all actives have a fitted effect of over 70% in size; note: potency is the fitted concentration of half-maximal effect
Procedure, shortened: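 Compounds are pin-transferred onto substrate mix (100 uM RS peptide, 1 uM ATP), then 25 nM Clk4 is added. After 1 hr at room temperature, ADP-Glo reagent runs 45 min, detection reagent 30 min, then luminescence is read.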

[11] = molecular target: Dual specificity protein kinase CLK4 (Homo sapiens) (UniProt Q9HAZ1); assay: qHTS Assay for Inhibitors of CDC-like Kinase 4 (ADP-FP Assay) (AID 1795); note: nearly all actives have a fitted effect of over 60% in size; note: potency is the fitted concentration of half-maximal effect
Procedure, shortened: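 Recombinant human Clk4 (6.25 nM) phosphorylated RS repeat peptide (100 uM) with 1 uM ATP in Tris pH 7.5/MgCl2/EGTA/DTT/Triton buffer for one hour. ADP was quantified by Transcreener competitive fluorescence polarization against an ADP calibration curve.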

[12] = Primary qHTS for small molecule stabilizers of the endoplasmic reticulum resident proteome: Secreted ER Calcium Modulated Protein (SERCaMP) assay (AID 1508630); note: % is set by controls: 0 for no effect and ±100 for the full control effect
Procedure, shortened: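 The SH-SY5Y reporter protocol was run at 3 concentrations up to 38.3 uM (primary) or 11 concentrations (follow-up): 16 h compound, 100 nM thapsigargin for 4 h, then extracellular luciferase luminescence.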

[13] = molecular target: Lysosomal acid glucosylceramidase (Homo sapiens) (UniProt P04062); assay: Glucocerebrosidase-p2 (AID 348; in the data active = potency below about 10 µM; note: potency is the fitted concentration of half-maximal effect); settings: purified GBA, blue fluorogenic substrate, 40 min
Procedure, shortened: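 Normal human glucocerebrosidase (0.2 nM) with blue fluorogenic substrate (80 uM final) in citrate/phosphate pH 5.9 with 10mM sodium taurocholate, 0.01% tween-20; 40 min RT, NaOH/glycine stop; fluorescence Ex 365/Em 440; AC50 from a titration from 0.6 nM upwards.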

[14] = molecular target: Glucocorticoid receptor (Homo sapiens) (UniProt P04150); assay: GR-GFP Redistribution (AID 450;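 active = compounds whose dose series gives a full or clear partial fitted curve of increased nuclear translocation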; note: potency is the fitted concentration of half-maximal effect); settings: U2OS GR-GFP nuclear translocation, laser cytometry, 2 h
[15] = molecular target: 3',5'-cyclic-AMP phosphodiesterase 4B (Homo sapiens) (UniProt Q07343); assay: qHTS Assay for Inhibitors of PDE-IV (AID 607; active = well fitted activation curve with a large enough effect in the main read-out, with a control signal flat, not every such curve was filed as active; note: % of control where 0% means no effect)
Procedure, shortened: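 HEK293 ACTOne cells with CNG channel (1000/well), endogenous PDE4; membrane potential dye, compounds up to 22.9 uM final. Fluorescence Ex 535/Em 590; RO 20-1724 (100 uM final) as reference.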

[16] = qHTS Assay for Identification of Small Molecule Agonists for Hypoxia Response Element Signaling Pathway (AID 914; active = well fitted activation curve with a large enough effect in the signal ratio, with a control signal flat, not every such curve was filed as active; the % refers to the signal ratio; note: potency is the fitted concentration of half-maximal effect); settings: ME-180 (cervical carcinoma) HRE-bla reporter, beta-lactamase ratio, CoCl2, 17 h; activation: active compounds read high
Procedure, shortened: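 In Opti-MEM containing 0.5% dialyzed FBS and 10 mM HEPES, ME-180 HRE-bla cells received a compound titration and EC50 CoCl2. They were incubated 17 hours, then CCF4-loaded 2.5 hours at room temperature before ratio reading.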

[17] = molecular target: Ubiquitin carboxyl-terminal hydrolase 1 (Homo sapiens) (UniProt O94782); assay: Inhibitors of USP1/UAF1: Pilot qHTS (AID 504865); note: nearly all actives have a fitted effect of over 35% in size; note: potency is the fitted concentration of half-maximal effect
Procedure, shortened: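 USP1/UAF1 complex (1nM) preincubated with compound 15 min at room temperature, then Ub-Rho substrate (150nM final) added. Fluorescence read kinetically at 480/540 nm, 6 reads every 60 seconds. Buffer: 50mM HEPES pH 7.8, 0.5mM EDTA, 0.1 mg/ml BSA, 1mM TCEP, 0.01% Tween-20.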

[18] = molecular target: Cytochrome P450 3A4 (Homo sapiens) (UniProt P08684); assay: qHTS Assay for Inhibitors and Substrates of Cytochrome P450 3A4 (AID 884); note: potency is the fitted concentration of half-maximal effect; nearly all actives have a fitted effect of over 50% in size
Procedure, shortened: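 Luminescent readout of luciferin produced by CYP3A4 (20 nM) dealkylation of Luciferin-PPXE, 25 uM (its KM). NADPH-driven reaction ran 60 min at RT after 10 min compound preincubation; data scaled to 57 uM ketoconazole as 100% inhibition.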

[19] = molecular target: Cytochrome P450 2C19 (Homo sapiens) (UniProt P33261); assay: qHTS Assay for Inhibitors and Substrates of Cytochrome P450 2C19 (AID 899); note: potency is the fitted concentration of half-maximal effect; nearly all actives have a fitted effect of over 60% in size
Procedure, shortened: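 In 50mM KPO4, the reaction held 5nM enzyme and KM-level (10uM) Luciferin-H EGE; it ran 60 min at 37C after NADPH regeneration and a 10 min compound preincubation. Luminescence values were scaled to 57uM ketoconazole as complete inhibition.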

[20] = molecular target: Cytochrome P450 2C9 (Homo sapiens) (UniProt P11712); assay: qHTS Assay for Inhibitors and Substrates of Cytochrome P450 2C9 (AID 883); note: % is set by controls: 0 for no effect and ±100 for the full control effect; nearly all actives have a fitted effect of over 60% in size
Procedure, shortened: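 CYP2C9 deoxyluciferin hydroxylation, 37C, 60 min with NADPH regeneration; 10nM enzyme, 100uM Luciferin-H (KM). Glo detection reagent stopped reaction; luminescence normalized to sulphaphenazole (57uM) full inhibition.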

Chain of Cytochrome P450 1A2 (Homo sapiens) (P05177 whole entry, looked up): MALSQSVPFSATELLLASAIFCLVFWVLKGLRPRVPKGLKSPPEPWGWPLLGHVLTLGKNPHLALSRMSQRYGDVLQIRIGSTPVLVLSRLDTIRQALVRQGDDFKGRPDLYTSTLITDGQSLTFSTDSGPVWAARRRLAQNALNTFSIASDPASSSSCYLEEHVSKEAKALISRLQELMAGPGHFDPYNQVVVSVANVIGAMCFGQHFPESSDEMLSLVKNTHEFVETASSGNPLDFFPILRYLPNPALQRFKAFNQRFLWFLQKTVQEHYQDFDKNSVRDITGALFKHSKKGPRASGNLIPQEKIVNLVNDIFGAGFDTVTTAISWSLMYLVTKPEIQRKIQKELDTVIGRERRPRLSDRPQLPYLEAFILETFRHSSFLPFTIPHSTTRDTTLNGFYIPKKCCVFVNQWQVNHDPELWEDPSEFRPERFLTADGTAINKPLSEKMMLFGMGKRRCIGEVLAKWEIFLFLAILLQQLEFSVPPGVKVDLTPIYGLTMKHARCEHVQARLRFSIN
Chain of Ubiquitin carboxyl-terminal hydrolase 1 (Homo sapiens) (O94782 whole entry, looked up): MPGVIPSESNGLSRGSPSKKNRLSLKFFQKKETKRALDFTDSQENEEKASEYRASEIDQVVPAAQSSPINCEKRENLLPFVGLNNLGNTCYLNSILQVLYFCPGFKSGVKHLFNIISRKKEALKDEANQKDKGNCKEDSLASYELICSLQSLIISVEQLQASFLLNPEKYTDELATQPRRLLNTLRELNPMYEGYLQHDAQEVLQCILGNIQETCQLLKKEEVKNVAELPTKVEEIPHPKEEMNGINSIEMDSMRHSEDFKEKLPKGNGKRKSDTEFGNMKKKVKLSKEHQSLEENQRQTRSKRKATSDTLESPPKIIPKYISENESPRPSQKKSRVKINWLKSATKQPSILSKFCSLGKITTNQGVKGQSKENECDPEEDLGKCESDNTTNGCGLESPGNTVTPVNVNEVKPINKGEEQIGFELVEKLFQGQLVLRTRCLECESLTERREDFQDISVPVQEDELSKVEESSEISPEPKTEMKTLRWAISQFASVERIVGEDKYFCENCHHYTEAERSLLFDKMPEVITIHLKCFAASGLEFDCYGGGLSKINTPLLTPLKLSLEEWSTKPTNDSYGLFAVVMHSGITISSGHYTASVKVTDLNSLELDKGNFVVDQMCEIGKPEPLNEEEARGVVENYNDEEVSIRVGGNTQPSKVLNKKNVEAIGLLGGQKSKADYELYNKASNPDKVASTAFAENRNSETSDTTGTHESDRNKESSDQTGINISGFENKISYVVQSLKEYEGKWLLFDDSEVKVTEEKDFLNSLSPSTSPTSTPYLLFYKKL
Chain of Lysosomal acid glucosylceramidase (Homo sapiens) (P04062 whole entry, looked up): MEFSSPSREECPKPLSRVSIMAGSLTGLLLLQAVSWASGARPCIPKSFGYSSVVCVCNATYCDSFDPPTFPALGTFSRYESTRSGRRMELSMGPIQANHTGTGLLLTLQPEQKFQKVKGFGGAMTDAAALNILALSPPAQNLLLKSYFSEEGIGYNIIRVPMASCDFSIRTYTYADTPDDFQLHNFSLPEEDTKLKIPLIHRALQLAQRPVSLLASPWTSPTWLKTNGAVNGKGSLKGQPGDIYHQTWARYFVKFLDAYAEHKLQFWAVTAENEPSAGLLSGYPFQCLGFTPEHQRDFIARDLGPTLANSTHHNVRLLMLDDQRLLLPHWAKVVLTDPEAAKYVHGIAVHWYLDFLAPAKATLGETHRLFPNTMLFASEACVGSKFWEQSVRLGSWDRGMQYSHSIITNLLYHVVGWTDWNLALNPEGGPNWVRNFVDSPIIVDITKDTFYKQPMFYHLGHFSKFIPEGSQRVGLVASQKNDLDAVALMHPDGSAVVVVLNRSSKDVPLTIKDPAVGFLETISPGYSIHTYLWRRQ
Chain of Glucocorticoid receptor (Homo sapiens) (P04150 whole entry, looked up, the tested form may be a part): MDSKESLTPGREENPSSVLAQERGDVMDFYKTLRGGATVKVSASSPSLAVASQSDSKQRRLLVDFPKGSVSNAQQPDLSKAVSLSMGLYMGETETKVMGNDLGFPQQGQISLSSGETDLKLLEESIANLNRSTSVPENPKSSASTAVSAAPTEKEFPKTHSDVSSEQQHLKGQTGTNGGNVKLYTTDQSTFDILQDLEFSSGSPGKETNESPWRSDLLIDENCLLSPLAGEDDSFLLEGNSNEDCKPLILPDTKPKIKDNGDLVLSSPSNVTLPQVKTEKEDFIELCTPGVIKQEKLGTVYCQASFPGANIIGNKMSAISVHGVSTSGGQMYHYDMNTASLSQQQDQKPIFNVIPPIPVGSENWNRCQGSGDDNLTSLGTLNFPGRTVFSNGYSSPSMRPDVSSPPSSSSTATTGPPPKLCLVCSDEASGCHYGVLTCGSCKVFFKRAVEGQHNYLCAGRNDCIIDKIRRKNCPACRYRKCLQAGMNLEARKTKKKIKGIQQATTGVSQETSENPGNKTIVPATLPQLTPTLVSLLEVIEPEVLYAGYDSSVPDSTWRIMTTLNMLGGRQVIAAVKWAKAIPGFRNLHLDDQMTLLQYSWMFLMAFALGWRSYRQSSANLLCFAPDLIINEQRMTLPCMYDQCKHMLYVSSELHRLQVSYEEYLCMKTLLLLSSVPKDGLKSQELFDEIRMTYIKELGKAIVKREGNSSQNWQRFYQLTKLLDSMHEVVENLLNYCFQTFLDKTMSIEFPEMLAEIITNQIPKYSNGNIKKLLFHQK
Chain of 3',5'-cyclic-AMP phosphodiesterase 4B (Homo sapiens) (Q07343 whole entry, looked up): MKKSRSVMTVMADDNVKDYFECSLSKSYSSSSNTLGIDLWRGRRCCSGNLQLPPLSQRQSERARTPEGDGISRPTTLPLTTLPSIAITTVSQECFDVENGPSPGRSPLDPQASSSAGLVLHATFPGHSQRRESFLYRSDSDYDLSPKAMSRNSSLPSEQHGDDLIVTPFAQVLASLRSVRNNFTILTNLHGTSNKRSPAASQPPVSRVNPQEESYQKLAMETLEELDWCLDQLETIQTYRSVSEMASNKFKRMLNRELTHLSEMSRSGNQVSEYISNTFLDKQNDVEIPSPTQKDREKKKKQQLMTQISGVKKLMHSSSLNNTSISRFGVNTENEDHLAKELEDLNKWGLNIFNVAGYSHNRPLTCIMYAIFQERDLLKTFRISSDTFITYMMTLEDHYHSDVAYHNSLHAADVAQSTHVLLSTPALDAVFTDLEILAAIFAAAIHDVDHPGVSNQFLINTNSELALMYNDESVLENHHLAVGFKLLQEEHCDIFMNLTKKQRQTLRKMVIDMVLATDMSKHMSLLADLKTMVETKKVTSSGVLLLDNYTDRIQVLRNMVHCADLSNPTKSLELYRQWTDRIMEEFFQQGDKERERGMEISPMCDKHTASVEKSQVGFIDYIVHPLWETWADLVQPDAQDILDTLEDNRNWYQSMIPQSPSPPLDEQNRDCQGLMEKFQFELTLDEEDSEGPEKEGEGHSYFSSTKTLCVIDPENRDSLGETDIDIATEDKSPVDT
Chain of Dual specificity protein kinase CLK4 (Homo sapiens) (Q9HAZ1 whole entry, looked up): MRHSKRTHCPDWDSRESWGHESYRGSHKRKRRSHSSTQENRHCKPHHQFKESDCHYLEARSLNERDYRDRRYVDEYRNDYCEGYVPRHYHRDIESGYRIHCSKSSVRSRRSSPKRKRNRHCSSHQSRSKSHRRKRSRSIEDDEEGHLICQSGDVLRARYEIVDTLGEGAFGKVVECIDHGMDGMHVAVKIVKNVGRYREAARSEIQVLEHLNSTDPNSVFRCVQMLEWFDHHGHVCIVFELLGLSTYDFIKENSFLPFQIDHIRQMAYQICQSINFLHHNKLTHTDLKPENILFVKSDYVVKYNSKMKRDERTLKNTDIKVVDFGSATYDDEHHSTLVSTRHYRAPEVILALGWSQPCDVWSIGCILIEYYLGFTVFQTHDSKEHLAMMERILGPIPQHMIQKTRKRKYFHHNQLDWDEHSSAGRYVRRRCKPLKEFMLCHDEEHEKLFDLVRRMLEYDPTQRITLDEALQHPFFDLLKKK
Chain of Cytochrome P450 3A4 (Homo sapiens) (P08684 whole entry, looked up): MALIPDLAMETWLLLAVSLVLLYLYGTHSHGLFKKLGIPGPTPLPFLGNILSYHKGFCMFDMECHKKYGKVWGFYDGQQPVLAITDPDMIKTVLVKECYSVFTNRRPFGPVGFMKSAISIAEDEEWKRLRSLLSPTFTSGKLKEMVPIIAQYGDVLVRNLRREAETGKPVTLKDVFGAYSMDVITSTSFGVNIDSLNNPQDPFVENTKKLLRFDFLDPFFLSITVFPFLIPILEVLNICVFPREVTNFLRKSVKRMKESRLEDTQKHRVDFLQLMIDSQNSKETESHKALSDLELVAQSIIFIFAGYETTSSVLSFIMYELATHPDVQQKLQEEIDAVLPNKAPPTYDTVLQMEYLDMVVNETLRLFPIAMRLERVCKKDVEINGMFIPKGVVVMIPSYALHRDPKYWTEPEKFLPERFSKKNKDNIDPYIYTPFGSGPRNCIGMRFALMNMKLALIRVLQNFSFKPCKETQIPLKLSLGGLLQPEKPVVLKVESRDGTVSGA
Chain of Cytochrome P450 2D6 (Homo sapiens) (P10635 whole entry, looked up): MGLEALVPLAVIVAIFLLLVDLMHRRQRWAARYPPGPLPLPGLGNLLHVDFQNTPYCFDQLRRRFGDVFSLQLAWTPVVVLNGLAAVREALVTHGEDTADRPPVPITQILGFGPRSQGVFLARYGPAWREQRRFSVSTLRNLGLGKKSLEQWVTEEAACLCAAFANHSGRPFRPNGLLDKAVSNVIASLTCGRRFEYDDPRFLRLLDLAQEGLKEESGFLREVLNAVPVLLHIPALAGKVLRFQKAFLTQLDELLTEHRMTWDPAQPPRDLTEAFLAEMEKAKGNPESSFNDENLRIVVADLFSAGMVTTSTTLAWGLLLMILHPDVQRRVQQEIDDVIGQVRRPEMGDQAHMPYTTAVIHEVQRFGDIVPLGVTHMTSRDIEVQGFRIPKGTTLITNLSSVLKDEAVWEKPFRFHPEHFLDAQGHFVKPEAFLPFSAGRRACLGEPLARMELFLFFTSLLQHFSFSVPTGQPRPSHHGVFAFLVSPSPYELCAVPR

COc1ccccc1CNc1ccnc(-c2ccccc2OC)n1
active: Potency [2] 3.98 µM | Potency [8] 1.58 µM
inactive: activity change, negative = inhibition [1] -0.503% | activity change, negative = inhibition [3] -0.0586% | activity, negative = inhibition [4] 9.83% | Potency [5] > 46 µM | Potency [6] | Potency [7] | Potency [9] | Potency [10] | Potency [11] | outcome [12]

COc1cccc(Cn2c(=O)c(-c3ccc(Cl)cc3)nc3cnc(N4CCOCC4)nc32)c1
active: Potency [16] 1.58 µM
inactive: Potency [13] > 11.4 µM | Potency [14] > 9.22 µM | Potency [5] > 46 µM | Potency [6] | Potency [15] | Potency [9] | Potency [10] | Potency [11] | Potency [17] | outcome [12]

O=c1c(-c2ccc(Cl)cc2)nc2cnc(N3CCNCC3)nc2n1CCc1ccccc1
inactive: Potency [13] > 11.4 µM | Potency [14] > 9.22 µM | Potency [5] > 46 µM | Potency [15] | Potency [7] | Potency [9] | Potency [10] | Potency [11] | outcome [12]

CNc1ccnc(-c2cccc(NS(C)(=O)=O)c2)n1
inactive: activity change, negative = inhibition [1] 13.6% | activity change, negative = inhibition [3] 18.6% | activity, negative = inhibition [4] -1.8% | Potency [14] > 46 µM | Potency [5] > 46 µM | Potency [6] | Potency [15] | Potency [9] | Potency [10] | Potency [11] | Potency [17] | outcome [12]

CC(=O)NCCNc1ncnc2ccc(-c3ccc4c(c3)OCO4)cc12
inactive: activity change, negative = inhibition [1] -23.9% | activity change, negative = inhibition [3] 12.4% | activity, negative = inhibition [4] -10.3% | Potency [14] > 46 µM | Potency [5] > 46 µM | Potency [6] | Potency [15] | Potency [7] | Potency [17] | outcome [12]
active: Potency [2] 0.501 µM | Potency [18] 5.01 µM | Potency [19] 6.31 µM | Potency [9] 0.141 µM | Potency [10] 0.0891 µM | Potency [11] 0.126 µM

O=c1c(-c2ccc(Cl)cc2)nc2cnc(N3CCNCC3)nc2n1-c1ccccc1
inactive: Potency [13] > 11.4 µM | Potency [14] > 9.22 µM | Potency [5] > 46 µM | Potency [7] | Potency [9] | Potency [10] | Potency [11] | Potency [17] | outcome [12]
active: activity change, negative = inhibition [3] 153% [activator]

COc1ccc(CNc2ccnc(-c3ccc(N(C)C)cc3)n2)c(OC)c1
inactive: activity change, negative = inhibition [1] 8.69% | activity change, negative = inhibition [3] -3.37% | activity, negative = inhibition [4] -13.6% | Potency [14] > 46 µM | Potency [5] > 46 µM | Potency [6] | Potency [15] | Potency [7] | Potency [9] | Potency [10] | Potency [11] | Potency [17] | outcome [12]
active: Potency [2] 3.16 µM

Cn1c(=O)c(-c2ccc(Cl)cc2)nc2cnc(N3CCNCC3)nc21
inactive: Potency [13] > 11.4 µM | Potency [14] > 9.22 µM | Potency [5] > 46 µM | Potency [6] | Potency [15] | Potency [7] | Potency [9] | Potency [10] | Potency [11] | Potency [17] | outcome [12]
active: activity change, negative = inhibition [3] 204% [activator]

N#CCCn1c(=O)c(-c2ccc(F)cc2)nc2cnc(N3CCNCC3)nc21
inactive: Potency [13] > 11.4 µM | Potency [14] > 9.22 µM | Potency [5] > 46 µM | Potency [6] | Potency [15] | Potency [7] | Potency [9] | Potency [10] | Potency [11] | Potency [17] | outcome [12]
active: Potency [16] 3.16 µM

CN(C)c1ncc2nc(-c3cc(F)cc(F)c3)c(=O)n(Cc3ccc(F)cc3)c2n1
active: Potency [16] 3.16 µM
inactive: Potency [2] | Potency [14] > 46 µM | Potency [5] > 46 µM | Potency [6] | Potency [15] | Potency [20] | Potency [7] | Potency [9] | Potency [10] | Potency [11] | Potency [17] | outcome [12]

N#Cc1cccc(-c2ccc3ncnc(N4CCNCC4)c3c2)c1
active: Potency [2] 0.631 µM | Potency [9] 12.6 µM | Potency [10] 22.4 µM | Potency [11] 11.2 µM | Potency [17] 20 µM
inactive: activity change, negative = inhibition [1] -0.846% | activity change, negative = inhibition [3] 6.74% | activity, negative = inhibition [4] 11.7% | Potency [14] > 46 µM | Potency [5] > 46 µM | Potency [6] | Potency [15] | Potency [7] | outcome [12]

COc1ccc(-c2nc3cnc(OCc4ccccc4)nc3n(CCC#N)c2=O)cc1
inactive: Potency [13] > 11.4 µM | Potency [14] > 9.22 µM | Potency [5] > 46 µM | Potency [6] | Potency [15] | Potency [7] | Potency [9] | Potency [10] | Potency [11] | outcome [12]

CN(Cc1ccco1)c1ncncc1-c1cccc(NS(C)(=O)=O)c1
inactive: activity change, negative = inhibition [3] -4.49% | activity, negative = inhibition [4] 8.28% | Potency [14] > 46 µM | Potency [5] > 46 µM | Potency [6] | Potency [15] | Potency [7] | Potency [9] | Potency [10] | Potency [11] | Potency [17] | outcome [12]
active: Potency [2] 15.8 µM

COc1cccc(Cn2c(=O)c(-c3cn(C)c4ccccc34)nc3cnc(OC)nc32)c1
active: Potency [18] 7.94 µM
inactive: Potency [13] > 11.4 µM | activity change, negative = inhibition [3] 1.88% | Potency [14] > 9.22 µM | Potency [5] > 46 µM | Potency [6] | Potency [15] | Potency [7] | Potency [9] | Potency [10] | Potency [11] | Potency [17] | outcome [12]
